# Results published in paper PMC7862700, “An all-to-all approach to the identification of sequence-specific readers for epigenetic DNA modifications on cytosine”.
# Columns and labels:
# Experiment in all cases: DAPPL (digital affinity profiling via proximity ligation, sequencing); 10 mM Tris-HCl pH 7.5, 50 mM NaCl, 1 mM DTT, 4% glycerol, room temperature, 30 min; GST-TFs on glutathione beads, 16-mer random dsDNA library, 0.1% formaldehyde crosslink after washing; high values mean tight binding
# Details in all cases: protein: recombinant; tags: N-terminal GST; dsDNA, one strand shown
# FLI1 = target: T1, FLI1 (Homo sapiens, UniProt Q01543 1-452)
# T1 sequence: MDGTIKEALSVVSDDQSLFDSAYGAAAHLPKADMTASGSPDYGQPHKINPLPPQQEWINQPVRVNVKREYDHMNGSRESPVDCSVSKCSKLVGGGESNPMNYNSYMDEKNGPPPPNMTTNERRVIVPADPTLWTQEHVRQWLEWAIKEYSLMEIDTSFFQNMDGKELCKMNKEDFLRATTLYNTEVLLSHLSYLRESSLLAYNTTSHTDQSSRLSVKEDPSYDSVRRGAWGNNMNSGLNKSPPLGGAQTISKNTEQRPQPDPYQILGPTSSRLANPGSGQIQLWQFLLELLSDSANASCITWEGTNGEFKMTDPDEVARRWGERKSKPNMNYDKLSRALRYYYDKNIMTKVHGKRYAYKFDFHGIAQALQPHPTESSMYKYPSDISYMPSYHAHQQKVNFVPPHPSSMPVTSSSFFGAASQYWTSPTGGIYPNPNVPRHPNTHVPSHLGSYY
# Summary of the method: (§1)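 Yeast served to express human transcription factors as GST fusions, which were then captured on glutathione beads and labelled with DNA barcodes. Pooled with a tag-only sample, they were incubated with 200 nmole of a 16-mer random double-stranded DNA library for 30 min at room temperature in Tris/NaCl/DTT/glycerol buffer, washed, crosslinked with 0.1% formaldehyde, ligated by proximity, amplified by PCR and sequenced. Dividing each hexamer's read frequency for a factor by its frequency for the tag-only sample gives the binding signal.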
# ELK1 = target: T2, ELK1 (Homo sapiens, UniProt P19419 1-428)
# T2 sequence: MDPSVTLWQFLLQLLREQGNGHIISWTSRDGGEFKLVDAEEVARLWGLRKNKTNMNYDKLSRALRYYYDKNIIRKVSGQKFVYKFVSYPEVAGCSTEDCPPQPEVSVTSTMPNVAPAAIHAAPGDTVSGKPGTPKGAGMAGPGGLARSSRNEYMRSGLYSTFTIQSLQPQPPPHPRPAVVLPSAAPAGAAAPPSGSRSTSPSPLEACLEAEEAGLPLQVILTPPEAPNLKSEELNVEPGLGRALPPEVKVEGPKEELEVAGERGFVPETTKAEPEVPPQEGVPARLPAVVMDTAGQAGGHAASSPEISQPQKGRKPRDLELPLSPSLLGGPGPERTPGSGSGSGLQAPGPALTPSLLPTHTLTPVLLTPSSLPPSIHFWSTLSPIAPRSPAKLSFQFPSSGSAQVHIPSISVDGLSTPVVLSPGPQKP
# Summary of the method: as §1
# GABPA = target: T3, GABPA (Homo sapiens, UniProt Q06546 1-454)
# T3 sequence: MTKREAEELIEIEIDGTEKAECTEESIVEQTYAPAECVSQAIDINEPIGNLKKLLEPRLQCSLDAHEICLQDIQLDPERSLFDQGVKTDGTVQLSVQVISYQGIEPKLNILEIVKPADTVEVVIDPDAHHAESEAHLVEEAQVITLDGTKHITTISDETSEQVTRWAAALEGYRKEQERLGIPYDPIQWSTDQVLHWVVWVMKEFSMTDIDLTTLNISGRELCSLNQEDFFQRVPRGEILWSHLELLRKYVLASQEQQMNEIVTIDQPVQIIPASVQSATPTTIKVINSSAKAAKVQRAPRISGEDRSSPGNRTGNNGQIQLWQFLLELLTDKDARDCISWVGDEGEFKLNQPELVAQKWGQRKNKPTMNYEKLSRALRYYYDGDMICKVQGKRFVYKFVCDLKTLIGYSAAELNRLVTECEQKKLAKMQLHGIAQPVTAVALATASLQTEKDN
# Summary of the method: as §1
# ERG = target: T4, ERG (Homo sapiens, UniProt P11308 1-479)
# T4 sequence: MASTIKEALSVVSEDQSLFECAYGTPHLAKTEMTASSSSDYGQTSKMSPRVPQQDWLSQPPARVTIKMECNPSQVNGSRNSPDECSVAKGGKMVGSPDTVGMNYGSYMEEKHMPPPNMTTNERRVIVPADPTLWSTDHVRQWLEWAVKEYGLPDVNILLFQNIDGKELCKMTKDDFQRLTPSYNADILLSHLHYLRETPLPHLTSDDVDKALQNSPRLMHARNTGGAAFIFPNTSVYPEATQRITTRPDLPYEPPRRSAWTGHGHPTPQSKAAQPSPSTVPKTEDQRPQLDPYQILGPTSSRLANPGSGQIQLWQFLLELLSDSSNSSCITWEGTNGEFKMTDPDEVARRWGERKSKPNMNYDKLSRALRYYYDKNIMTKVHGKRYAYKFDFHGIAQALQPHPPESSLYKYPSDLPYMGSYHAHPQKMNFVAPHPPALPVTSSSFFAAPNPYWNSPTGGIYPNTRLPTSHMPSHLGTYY
# Summary of the method: as §1
# ELF1 = ELF1 (Homo sapiens, UniProt P32519 1-619)
# ELF1, sequence (P32519 whole entry): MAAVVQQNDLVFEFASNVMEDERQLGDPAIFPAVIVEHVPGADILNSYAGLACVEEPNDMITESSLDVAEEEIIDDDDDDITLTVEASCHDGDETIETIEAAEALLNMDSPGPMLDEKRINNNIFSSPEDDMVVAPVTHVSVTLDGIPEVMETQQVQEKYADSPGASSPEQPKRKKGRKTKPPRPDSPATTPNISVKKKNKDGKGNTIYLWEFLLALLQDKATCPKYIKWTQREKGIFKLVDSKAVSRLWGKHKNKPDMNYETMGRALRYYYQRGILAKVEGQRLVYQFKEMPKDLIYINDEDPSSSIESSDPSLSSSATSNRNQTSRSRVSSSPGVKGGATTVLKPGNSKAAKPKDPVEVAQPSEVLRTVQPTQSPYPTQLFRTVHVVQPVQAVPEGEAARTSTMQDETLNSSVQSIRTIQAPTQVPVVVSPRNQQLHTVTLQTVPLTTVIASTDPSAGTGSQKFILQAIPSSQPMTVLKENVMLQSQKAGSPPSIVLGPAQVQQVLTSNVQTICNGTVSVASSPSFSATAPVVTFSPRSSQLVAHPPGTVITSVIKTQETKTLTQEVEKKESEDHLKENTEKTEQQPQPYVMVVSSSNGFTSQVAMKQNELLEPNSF
# Summary of the method: as §1
# EHF = target: T5, EHF (Homo sapiens, UniProt Q9NZC4 1-300)
# T5 sequence: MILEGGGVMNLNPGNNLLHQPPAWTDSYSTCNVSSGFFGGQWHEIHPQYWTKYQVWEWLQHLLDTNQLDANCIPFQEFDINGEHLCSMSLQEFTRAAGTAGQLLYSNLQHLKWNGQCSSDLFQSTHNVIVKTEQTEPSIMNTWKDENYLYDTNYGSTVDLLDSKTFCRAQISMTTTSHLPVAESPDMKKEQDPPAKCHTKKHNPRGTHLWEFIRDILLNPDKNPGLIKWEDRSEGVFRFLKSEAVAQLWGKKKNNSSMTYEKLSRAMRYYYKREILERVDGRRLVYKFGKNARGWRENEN
# Summary of the method: as §1
# SPI1 = SPI1 (Homo sapiens, UniProt P17947 1-270)
# Summary of the method: as §1
# SPIB = SPIB (Homo sapiens, UniProt Q01892 1-262)
# SPIB, sequence (Q01892 whole entry): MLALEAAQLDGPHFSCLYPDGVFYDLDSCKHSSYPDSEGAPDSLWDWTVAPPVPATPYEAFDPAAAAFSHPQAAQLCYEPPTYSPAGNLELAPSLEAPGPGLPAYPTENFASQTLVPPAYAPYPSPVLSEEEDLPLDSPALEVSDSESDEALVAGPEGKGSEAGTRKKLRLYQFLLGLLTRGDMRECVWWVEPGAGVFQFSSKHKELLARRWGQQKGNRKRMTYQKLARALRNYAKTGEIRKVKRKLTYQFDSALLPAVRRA
# Summary of the method: as §1
# ELK3 = target: T6, ELK3 (Homo sapiens, UniProt P41970 1-407)
# T6 sequence: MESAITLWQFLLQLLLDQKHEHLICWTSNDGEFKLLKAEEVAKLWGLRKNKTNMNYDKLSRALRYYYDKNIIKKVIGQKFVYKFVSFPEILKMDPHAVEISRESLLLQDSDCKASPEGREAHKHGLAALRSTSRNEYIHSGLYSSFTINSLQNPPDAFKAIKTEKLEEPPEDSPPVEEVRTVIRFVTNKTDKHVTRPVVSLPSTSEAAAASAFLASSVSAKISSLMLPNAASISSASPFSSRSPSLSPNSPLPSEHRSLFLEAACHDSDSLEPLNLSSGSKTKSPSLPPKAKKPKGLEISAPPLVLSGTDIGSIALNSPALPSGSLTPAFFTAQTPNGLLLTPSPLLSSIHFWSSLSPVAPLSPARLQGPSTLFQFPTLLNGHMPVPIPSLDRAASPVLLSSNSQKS
# Summary of the method: as §1
# FEV = target: T7, FEV (Homo sapiens, UniProt Q99581 1-238)
# T7 sequence: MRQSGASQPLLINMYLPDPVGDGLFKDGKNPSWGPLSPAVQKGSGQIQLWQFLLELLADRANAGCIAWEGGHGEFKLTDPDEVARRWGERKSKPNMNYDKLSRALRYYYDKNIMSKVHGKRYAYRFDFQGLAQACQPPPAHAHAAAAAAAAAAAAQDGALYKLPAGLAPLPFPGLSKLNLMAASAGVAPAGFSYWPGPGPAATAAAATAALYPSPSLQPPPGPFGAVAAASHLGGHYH
# Summary of the method: as §1
# ETV5 = ETV5 (Homo sapiens, UniProt P41161 1-510)
# ETV5, sequence (P41161 whole entry): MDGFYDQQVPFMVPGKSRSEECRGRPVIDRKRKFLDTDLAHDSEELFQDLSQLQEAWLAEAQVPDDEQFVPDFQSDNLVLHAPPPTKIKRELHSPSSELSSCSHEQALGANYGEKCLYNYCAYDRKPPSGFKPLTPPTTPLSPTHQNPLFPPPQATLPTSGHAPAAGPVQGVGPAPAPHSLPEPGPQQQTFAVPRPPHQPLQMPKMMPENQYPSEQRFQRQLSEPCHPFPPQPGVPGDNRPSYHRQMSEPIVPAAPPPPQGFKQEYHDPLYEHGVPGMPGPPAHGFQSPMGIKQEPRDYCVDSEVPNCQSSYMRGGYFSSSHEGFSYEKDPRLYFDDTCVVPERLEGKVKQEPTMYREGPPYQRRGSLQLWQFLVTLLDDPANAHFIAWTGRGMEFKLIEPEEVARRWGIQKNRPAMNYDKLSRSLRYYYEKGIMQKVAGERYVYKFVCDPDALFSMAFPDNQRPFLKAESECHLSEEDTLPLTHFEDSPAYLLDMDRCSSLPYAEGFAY
# Summary of the method: as §1
# SPIC = target: T8, SPIC (Homo sapiens, UniProt Q8N5J4 1-248)
# T8 sequence: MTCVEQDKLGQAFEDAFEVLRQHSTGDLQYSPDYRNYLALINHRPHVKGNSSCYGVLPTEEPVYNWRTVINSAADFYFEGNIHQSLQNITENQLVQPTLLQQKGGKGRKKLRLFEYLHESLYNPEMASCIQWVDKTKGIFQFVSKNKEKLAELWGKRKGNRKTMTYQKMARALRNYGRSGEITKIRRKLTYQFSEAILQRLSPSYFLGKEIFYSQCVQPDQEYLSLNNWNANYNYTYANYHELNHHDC
# Summary of the method: as §1
# ELF4 = ELF4 (Homo sapiens, UniProt Q99607 1-663)
# ELF4, sequence (Q99607 whole entry): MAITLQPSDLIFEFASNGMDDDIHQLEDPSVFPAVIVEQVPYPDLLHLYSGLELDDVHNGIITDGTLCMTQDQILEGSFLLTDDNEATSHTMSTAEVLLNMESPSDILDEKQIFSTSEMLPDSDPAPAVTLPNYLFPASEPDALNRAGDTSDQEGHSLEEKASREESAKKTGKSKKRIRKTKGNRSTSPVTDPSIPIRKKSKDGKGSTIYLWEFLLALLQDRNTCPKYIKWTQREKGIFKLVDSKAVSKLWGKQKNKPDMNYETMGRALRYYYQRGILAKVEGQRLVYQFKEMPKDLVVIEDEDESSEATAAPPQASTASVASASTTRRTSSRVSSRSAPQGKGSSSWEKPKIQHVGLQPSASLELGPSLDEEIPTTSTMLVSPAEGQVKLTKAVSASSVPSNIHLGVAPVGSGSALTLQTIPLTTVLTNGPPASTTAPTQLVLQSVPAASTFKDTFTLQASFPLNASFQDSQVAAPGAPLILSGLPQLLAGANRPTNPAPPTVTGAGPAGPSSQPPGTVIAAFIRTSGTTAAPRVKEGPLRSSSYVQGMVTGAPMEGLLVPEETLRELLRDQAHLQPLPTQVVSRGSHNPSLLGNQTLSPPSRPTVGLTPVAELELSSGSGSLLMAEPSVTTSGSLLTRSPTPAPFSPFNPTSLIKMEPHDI
# Summary of the method: as §1
# ELK4 = target: T9, ELK4 (Homo sapiens, UniProt P28324-2 1-405)
# T9 sequence: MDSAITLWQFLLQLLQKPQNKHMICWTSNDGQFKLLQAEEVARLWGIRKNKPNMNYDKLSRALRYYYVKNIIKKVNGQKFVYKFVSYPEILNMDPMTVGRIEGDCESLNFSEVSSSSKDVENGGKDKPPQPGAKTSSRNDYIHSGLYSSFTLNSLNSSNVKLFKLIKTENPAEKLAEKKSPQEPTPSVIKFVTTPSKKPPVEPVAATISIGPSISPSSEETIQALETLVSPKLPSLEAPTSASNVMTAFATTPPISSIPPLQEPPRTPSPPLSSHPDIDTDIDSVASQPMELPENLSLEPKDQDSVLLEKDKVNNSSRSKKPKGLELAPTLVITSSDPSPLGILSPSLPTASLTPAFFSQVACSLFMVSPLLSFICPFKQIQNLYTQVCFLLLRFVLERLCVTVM
# Summary of the method: as §1
# ETV2 = target: T10, ETV2 (Homo sapiens, UniProt O00321 1-342)
# T10 sequence: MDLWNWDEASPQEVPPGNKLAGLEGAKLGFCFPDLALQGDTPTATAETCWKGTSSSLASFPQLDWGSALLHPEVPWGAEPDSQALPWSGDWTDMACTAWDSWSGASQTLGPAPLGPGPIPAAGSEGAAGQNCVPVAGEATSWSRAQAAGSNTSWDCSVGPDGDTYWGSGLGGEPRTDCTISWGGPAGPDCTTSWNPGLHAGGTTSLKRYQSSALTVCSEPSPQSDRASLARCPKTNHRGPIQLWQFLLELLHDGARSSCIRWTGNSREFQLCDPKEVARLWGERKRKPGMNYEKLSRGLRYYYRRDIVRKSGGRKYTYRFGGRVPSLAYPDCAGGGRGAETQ
# Summary of the method: as §1
# ELF3 = target: T11, ELF3 (Homo sapiens, UniProt P78545 1-371)
# T11 sequence: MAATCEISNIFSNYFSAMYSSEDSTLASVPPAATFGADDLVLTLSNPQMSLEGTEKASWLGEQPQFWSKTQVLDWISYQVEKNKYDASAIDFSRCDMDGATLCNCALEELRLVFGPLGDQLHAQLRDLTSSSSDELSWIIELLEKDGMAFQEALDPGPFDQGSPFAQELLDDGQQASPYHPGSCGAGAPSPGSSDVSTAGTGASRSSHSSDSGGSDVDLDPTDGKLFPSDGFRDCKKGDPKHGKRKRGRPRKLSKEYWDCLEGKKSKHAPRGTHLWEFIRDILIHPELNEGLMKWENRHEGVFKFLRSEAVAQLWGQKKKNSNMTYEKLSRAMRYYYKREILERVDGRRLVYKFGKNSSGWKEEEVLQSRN
# Summary of the method: as §1
# ETV1 = ETV1 (Homo sapiens, UniProt P50549 1-477)
# ETV1, sequence (P50549 whole entry): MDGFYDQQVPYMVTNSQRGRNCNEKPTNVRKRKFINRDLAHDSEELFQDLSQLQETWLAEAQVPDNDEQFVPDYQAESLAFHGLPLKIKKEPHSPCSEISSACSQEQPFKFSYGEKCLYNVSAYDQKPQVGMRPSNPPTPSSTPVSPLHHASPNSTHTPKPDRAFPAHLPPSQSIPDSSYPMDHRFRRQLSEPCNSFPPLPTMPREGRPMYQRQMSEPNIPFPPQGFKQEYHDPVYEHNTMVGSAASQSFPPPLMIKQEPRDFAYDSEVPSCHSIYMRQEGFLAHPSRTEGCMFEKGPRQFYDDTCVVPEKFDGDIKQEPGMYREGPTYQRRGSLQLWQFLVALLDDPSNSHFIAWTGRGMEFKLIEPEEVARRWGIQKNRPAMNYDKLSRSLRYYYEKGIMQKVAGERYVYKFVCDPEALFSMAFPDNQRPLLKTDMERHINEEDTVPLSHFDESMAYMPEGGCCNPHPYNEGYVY
# Summary of the method: as §1
Sequence,binding signal (FLI1),binding signal (ELK1),binding signal (GABPA),binding signal (ERG),binding signal (ELF1),binding signal (EHF),binding signal (SPI1),binding signal (SPIB),binding signal (ELK3),binding signal (FEV),binding signal (ETV5),binding signal (SPIC),binding signal (ELF4),binding signal (ELK4),binding signal (ETV2),binding signal (ELF3),binding signal (ETV1)
GTATAC,"1.28 fold enrichment (6-mer frequency, TF over GST control)","1.3 fold enrichment (6-mer frequency, TF over GST control)","1.32 fold enrichment (6-mer frequency, TF over GST control)","1.24 fold enrichment (6-mer frequency, TF over GST control)","1.18 fold enrichment (6-mer frequency, TF over GST control)","1.22 fold enrichment (6-mer frequency, TF over GST control)","1.18 fold enrichment (6-mer frequency, TF over GST control)","1.27 fold enrichment (6-mer frequency, TF over GST control)","1.28 fold enrichment (6-mer frequency, TF over GST control)","1.2 fold enrichment (6-mer frequency, TF over GST control)","1.24 fold enrichment (6-mer frequency, TF over GST control)","1.2 fold enrichment (6-mer frequency, TF over GST control)","1.3 fold enrichment (6-mer frequency, TF over GST control)","1.29 fold enrichment (6-mer frequency, TF over GST control)","1.1 fold enrichment (6-mer frequency, TF over GST control)","1.18 fold enrichment (6-mer frequency, TF over GST control)","1.31 fold enrichment (6-mer frequency, TF over GST control)"
ACCTGA,"1.06 fold enrichment (6-mer frequency, TF over GST control)","1.12 fold enrichment (6-mer frequency, TF over GST control)","1.03 fold enrichment (6-mer frequency, TF over GST control)","1.12 fold enrichment (6-mer frequency, TF over GST control)","1.14 fold enrichment (6-mer frequency, TF over GST control)","1.09 fold enrichment (6-mer frequency, TF over GST control)","1.01 fold enrichment (6-mer frequency, TF over GST control)","1.1 fold enrichment (6-mer frequency, TF over GST control)","1.07 fold enrichment (6-mer frequency, TF over GST control)","1.13 fold enrichment (6-mer frequency, TF over GST control)","1.07 fold enrichment (6-mer frequency, TF over GST control)","1 fold enrichment (6-mer frequency, TF over GST control)","1.15 fold enrichment (6-mer frequency, TF over GST control)","1.14 fold enrichment (6-mer frequency, TF over GST control)","1.02 fold enrichment (6-mer frequency, TF over GST control)","1.14 fold enrichment (6-mer frequency, TF over GST control)","1.06 fold enrichment (6-mer frequency, TF over GST control)"
